Screening results deposited in PubChem by National Center for Advancing Translational Sciences (NCATS).
AmpC inh no detg – AmpC beta-lactamase inhibition without detergent. AmpC nitrocefin hydrolysis, absorbance 480 nm, 0.0001% Triton. Potency, µM (doses to about 57.1 µM), for the others: at the top dose activity change, negative = inhibition, most hits filed as inhibitors. hit rate 0.52% among 330,000. P00811. AID 485341;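 further: plate controls were no compound for no effect and no enzyme for full effect; nearly all actives have a fitted effect of over 20% in size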
Target sequence (P00811 whole entry, looked up): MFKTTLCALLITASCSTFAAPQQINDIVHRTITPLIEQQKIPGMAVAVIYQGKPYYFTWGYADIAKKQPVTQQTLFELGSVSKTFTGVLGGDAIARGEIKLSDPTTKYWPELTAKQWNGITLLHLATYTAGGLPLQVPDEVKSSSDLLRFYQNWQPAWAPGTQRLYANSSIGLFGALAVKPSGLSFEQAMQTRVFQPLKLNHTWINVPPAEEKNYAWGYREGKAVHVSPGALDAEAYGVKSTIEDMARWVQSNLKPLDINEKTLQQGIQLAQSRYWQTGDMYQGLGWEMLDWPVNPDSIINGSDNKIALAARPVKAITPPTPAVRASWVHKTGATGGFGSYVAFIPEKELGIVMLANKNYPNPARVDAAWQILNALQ
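AmpC (5.3 nM in the dispensed reagent) in 20 mM phosphate pH 7.0 with 0.01% (detergent screen) or 0.0001% Triton X-100 was preincubated with compounds for 15 min at room temperature. Nitrocefin was then added from an 800 uM solution, and hydrolysis was followed at 480 nm.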
Pf growth 96h – P. falciparum growth inhibition at 96 hours; P. falciparum luciferase reporter growth, 96 h; AID 504834; Potency, µM (series often up to 28.7 µM), inactives show at the top dose activity change, negative = inhibition, usual class: inhibitors; hit rate 6.9% among 320,000
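Compounds incubated with erythrocytes infected by luciferase-expressing P. falciparum (2% hematocrit, 0.05% parasitemia final) for 96 hours, 37 C in 5% CO2. Growth inhibition scored as decreased luciferase luminescence.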
Pf growth 48h – inhibits P. falciparum growth in the first generation, 48 h; hit rate 5.9% among 310,000; AID 504832; Potency, µM (highest dose often 28.7 µM), for inactives: at the highest dose activity change, negative = inhibition, hits mostly inhibitors; P. falciparum luciferase growth in erythrocytes, 48 h
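Firefly luciferase activity from engineered P. falciparum reports growth; inhibitors lower the luminescent signal. Cultures contained 2% hematocrit erythrocytes at 0.1% final parasitemia.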
HCV inhibitor – inhibitors of hepatitis C virus infection. Huh7.5.1 HCVcc-Cre infection, luciferase reporter, 44 h. Potency, µM (titrated, usually from 41.8 µM), for the others: top-dose activity change, negative = inhibition, hits mostly inhibitors. hit rate 3.4% among 340,000
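Compounds are dispensed onto cells plated 4 h earlier at 1,000 per well, with HCVcc-Cre virus (about 0.5 moi) added next. Following 44 h of culture, luminescent signal is measured for 15 sec after 15 min with substrate at room temperature.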
AmpC inh detg – AmpC beta-lactamase inhibition with detergent present | P00811 | AmpC hydrolysis of nitrocefin, absorbance 480 nm, 0.01% Triton | Potency, µM (highest dose often 114 µM), inactives show at the top dose activity change, negative = inhibition, most hits filed as inhibitors | hit rate 0.041% among 370,000 | AID 485294;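 further: 0% = no-compound wells and -100% = no-enzyme wells; nearly all actives have a fitted effect of over 25% in size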
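AmpC (5.3 nM in the dispensed reagent) in 20 mM phosphate pH 7.0 with 0.01% (detergent screen) or 0.0001% Triton X-100 was preincubated with compounds for 15 min at room temperature. Nitrocefin was then added from an 800 uM solution, and hydrolysis was followed at 480 nm.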
AMA1-RON2 inh – AMA1-RON2 (P. falciparum) interaction inhibition. AlphaScreen AMA1-biotinylated RON2 peptide binding. Potency, µM (doses to about 58.2 µM), for inactives: at the highest dose activity change, negative = inhibition, usual class: inhibitors. hit rate 0.2% among 360,000. AID 720542;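 further: 0% = vehicle wells and -100% = peptide control; nearly all actives have a fitted effect of over 45% in size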
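AMA1 (3D7) with his tag at 25 nM final met compounds first, then biotinylated RON2 peptide at 25 nM; detection used donor plus acceptor beads, 10 µg/mL apiece, read by AlphaScreen after 30 min at room temperature.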
* hit, by the source's call; ? = inconclusive; / = no result shown. Shown are actives, neighbours in structure and some others; about 11% of the full set was active somewhere. The call rests on the fitted dose curve; in most records, active means well fitted curve in the direction sought with a large enough effect; inconclusive means small, poorly fitted or top-dose-only effect, or another doubt; inactive means no such curve, though single readings can be large; an effect the other way counts as inactive or inconclusive. Unless noted, on the % scale 0 is the no-effect control and ±100 the full control effect; potency means the concentration at half of the fitted maximal effect.

SMILES	AmpC inh no detg	Pf growth 96h	Pf growth 48h	HCV inhibitor	AmpC inh detg	AMA1-RON2 inh
c1ccc(-[n+]2nc(Nc3cccc4ccccc34)sc2-c2c3ccccc3cc3ccccc23)cc1	-19.2%	0.828µM*	1.04µM*	3.55µM*	-5.0%	?
CC(=O)Nc1ccc(NC(=O)c2oc3c(c2C)-c2nn(Cc4ccccc4Cl)cc2CC3)cc1	/	/	/	/	21.4%	/
CCOc1ccc(CCNC(=O)CCn2c(=O)c3cccn3c3cccnc32)cc1	/	/	/	/	-5.7%	/
O=C(Nc1cccc(S(=O)(=O)N2CCOCC2)c1)c1cn(-c2ccccc2)nc1-c1ccc(F)cc1	?	39.8%	16.9%	?	-10.5%	-0.4%
COc1ccccc1NC(=O)c1sc2ncn(Cc3ccc(C)cc3)c(=O)c2c1C	0.316µM*	?	?	-22.4%	-3.8%	-3.4%
Clc1cccc(Nc2ncnc3c2nc2n3CCCCC2)c1	/	/	/	/	-7.5%	/
CCCN(CCC)CC(O)Cn1cc(/C=C/C(=O)c2ccc(OCC)cc2)c2ccccc21 (centres undefined)	/	/	/	/	21.8%	/
O=C(Cn1cnc(S(=O)(=O)N2CCCC2)c1)Nc1cccc(Br)c1	12.2%	11.7µM*	12.9%	11.2%	-1.4%	0.0%
Cc1cc(C)n2nc(SCc3nnc(SCCCCl)o3)nc2n1	34.8%	?	?	-15.9%	5.6%	6.2%
CC(CCn1cccn1)NC(=O)c1cc(COc2ccc(F)cc2F)on1 (centres undefined)	-2.5%	?	10.7%	-21.7%	-7.0%	-9.7%
COc1ccc(NC(=O)C(c2ccc(OC)cc2)N(Cc2ccco2)C(=O)CC2NC(=O)NC2=O)cc1 (centres undefined)	26.5%	?	?	-9.4%	4.4%	-0.2%
O=S(=O)(c1ccc(NC(=S)N/N=C/c2ccc(N3CCOCC3)cc2)cc1)N1CCOCC1	16.7%	5.86µM*	-22.1%	11.5%	-3.0%	34.9%
O=C(NC(c1ccc(Cl)cc1)c1c(O)ccc2ccccc12)c1ccccc1 (centres undefined)	-22.5%	38.0%	11.7µM*	?	-2.6%	-0.1%
CCOC(=O)N1CCc2c(sc(NCc3ccc(OC)c(Br)c3)c2C(=O)Nc2cc(OC)ccc2OC)C1	/	/	/	/	7.7%	/
O=C(NCc1ccco1)c1ccc2c(c1)N(Cc1ccc(Cl)cc1)C(=O)c1ccccc1S2(=O)=O	/	/	/	/	-4.1%	/
CC(=O)Nc1ccccc1-c1nc2ccccc2n(C(C)C(=O)Nc2ccccc2C(F)(F)F)c1=O (centres undefined)	/	/	/	/	19.6%	/
COc1ccc2nc(NC(=O)CSc3cn[nH]n3)sc2c1	-36.6%	42.6%	99.4%	12.6µM*	-5.4%	96.7%
COc1cc(OC)c(C2N(c3cc(C)on3)C(=O)C3CCCN32)cc1OC (centres undefined)	-18.3%	4.65µM*	2.9%	-35.5%	1.2%	5.8%
Oc1cccc(C(Nc2ccccn2)c2ccc3cccnc3c2O)c1Cl (centres undefined)	/	/	/	/	20.7%	/
COc1cc(Cl)c(NC(=O)CCS(=O)(=O)c2cc3c(cc2Cl)NC(=O)CO3)c(OC)c1	/	/	/	/	7.4%	/
CCN(CC)C(=O)CC(c1cc(OC)c(OC)c(OC)c1)c1c(O)cc(OC)cc1OC (centres undefined)	14.2%	?	?	5.5%	1.6%	3.6%
CC(=O)c1sc2nc(=O)c(C)nn2c1C	-13.5%	3.7µM*	12.8%	1.7%	5.3%	-4.4%
CCc1ccc(C(=O)c2cn(CC(=O)NCCc3ccccc3)c3nc(C)ccc3c2=O)cc1	/	/	/	/	1.0%	/
Cc1ccc(/C=N/Nc2cc(C)nc(N3CCOCC3)n2)cc1	3.5%	-1.2%	29.6%	-29.7%	0.3%	-2.7%
COc1ccccc1S(=O)(=O)Cc1ccc(C(=O)N2CCN(c3ccc(C)cc3)C(C)C2)o1 (centres undefined)	?	?	11.7µM*	?	2.3%	-4.0%
SMILES	AmpC inh no detg	Pf growth 96h	Pf growth 48h	HCV inhibitor	AmpC inh detg	AMA1-RON2 inh
S=C(NCc1ccccc1)Nc1cccc2ccccc12	-23.0%	?	?	10µM*	0.6%	39.9%
Cc1ccc(S(=O)(=O)Nc2ccccc2CNc2ncc(Br)cc2Br)cc1	-46.5%	?	?	?	-11.2%	0.9%
N#CCc1nn(-c2ccc(Cl)cc2)c(N)c1C#N	-20.2%	13.1µM*	-5.6%	10.4%	-12.1%	31.0%
COCCn1c(C)cc(C(=O)CSc2ccc3ccccc3n2)c1C	36.6%	/	84.5%	10µM*	-5.3%	-10.1%
COc1ccc(-c2nc(C#N)c(NCc3cccnc3)o2)cc1OC	-10.1%	10.4µM*	?	-18.9%	4.6%	-11.4%
COc1ccc(Cn2c(=O)oc3ccc(C)cc32)cc1OC	9.9%	-20.2%	-8.3%	14.1µM*	-1.0%	13.3%
COc1ccc(C)cc1Nc1n[n+](-c2ccccc2)c(-c2cc(OC)c(OC)cc2Br)s1	-4.2%	9.28µM*	?	-27.9%	?	27.8%
CCOCc1cnc(C)nc1NCC(=O)c1c(C)n(C)c2ccc(OC)cc12	-1.0%	-6.2%	7.38µM*	0.8%	-6.5%	-10.8%
COc1ccc(-n2nc(C(=O)N(C)c3cc(C)ccc3C)c3c4ccccc4n(C)c3c2=O)cc1Cl	/	/	/	/	0.6%	/
O=C(Nc1ccccc1N1CCOCC1)c1ccc2c(c1)OCO2	-9.3%	17.1%	-19.0%	-13.9%	-6.4%	-2.0%
C=CCNC(=S)N/N=C/c1ccc(-c2ccc(OC)cc2)o1	-38.4%	?	5.22µM*	?	2.9%	38.9%
Cc1cccc2c1-c1sc(C(=O)Nc3ccccc3C(N)=O)cc1CO2	/	/	/	/	4.9%	/
COc1cccc(CNC(=O)CCCn2c(=O)c3cccn3c3ccc(F)cc32)c1OC	/	/	/	/	2.1%	/
O=S(=O)(c1ccc(Cl)cc1)c1nnn2c1nc(NCc1cccs1)c1sccc12	/	/	/	/	6.0%	/
O=C(N/N=C/c1ccc(OC(F)F)cc1)c1ccc(Br)cc1	-33.5%	11.0%	24.4%	22.2%	?	-3.5%
CCOC(=O)c1ccc(N2C(=O)c3n[nH]c(-c4ccco4)c3C2c2ccc([N+](=O)[O-])cc2)cc1 (centres undefined)	-15.3%	20.4%	?	14.1µM*	-6.4%	-0.5%
CSc1cccc(CN2CCC(CO)(Cc3cccc(C(F)(F)F)c3)CC2)c1	170.3%	0.3%	?	?	-4.1%	?
CCc1cccc(C)c1NC(=O)COC(=O)c1cc([N+](=O)[O-])ccc1N1CCOCC1	-36.0%	36.3%	?	10µM*	-13.6%	-8.9%
